Here are results for seven molecules from PubChem BioAssay (Tox21).

Unmarked numbers belong to inactive results. Results filed as inconclusive are left out. Calls of active or inactive are those of the source. Unless noted, the call rests on the fitted dose curve; in most records, active means well fitted curve in the direction sought with a large enough effect in the repeat runs; inconclusive means weak or mixed curves; inactive means no such curve, though single readings can be large; an effect the other way counts as inactive or inconclusive.

A short description of assay [1]: qHTS assay to identify small molecule antagonists of the glucocorticoid receptor (GR) signaling pathway - cell viability counter screen (AID 720693). Further: nearly all actives have a fitted effect of over 55% in size. In general terms: In qHTS, concentration-response curves come from the screen itself.
Assay [2] is described as follows: qHTS assay for identifying genotoxic compounds that show differential cytotoxicity against isogenic chicken DT40 cell lines with known DNA damage response pathways - wild type cell line (AID 743012). Further: nearly all actives have a fitted effect of over 60% in size. Further: potency means the concentration at half of the fitted maximal effect. In outline: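 300 wt DT40 cells/well; cpd (DMSO) pintool-transferred after ~0.5 h at 37 C/5% CO2; 40 h incubation; CellTiter-Glo added, 30 min RT; luminescence read.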

A short description of assay [3]: qHTS assay for identifying genotoxic compounds that show differential cytotoxicity against isogenic chicken DT40 cell lines with known DNA damage response pathways - Rev3 mutant cell line (AID 743014). Further: nearly all actives have a fitted effect of over 55% in size. Further: potency means the concentration at half of the fitted maximal effect.
A short description of assay [4]: qHTS assay for identifying genotoxic compounds that show differential cytotoxicity against isogenic chicken DT40 cell lines with known DNA damage response pathways - Rad54/Ku70 mutant cell line (AID 743015). Further: nearly all actives have a fitted effect of over 60% in size. Further: potency means the concentration at half of the fitted maximal effect.
Assay [5] in a line: qHTS assay to identify small molecule antagonists of the androgen receptor (AR) signaling pathway - cell viability counter screen (AID 743033; further: nearly all actives have a fitted effect of over 45% in size).
A short description of assay [6]: qHTS assay to identify small molecule antagonists of the androgen receptor (AR) signaling pathway using the MDA cell line - cell viability counter screen (AID 743041; further: nearly all actives have a fitted effect of over 45% in size). In outline: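 qHTS viability read-out; MDA-kb2 AR-luc; R1881-stimulated; 16 h exposure at 37C, 0% CO2; CellTiter-Fluor, 30 min; fluorescence intensity.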
In assay [7] the target is Androgen receptor (Homo sapiens) (UniProt P10275). Description: qHTS assay to identify small molecule antagonists of the androgen receptor (AR) signaling pathway using the MDA cell line (AID 743042; further: nearly all actives have a fitted effect of over 55% in size). In outline:
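MDA-kb2 cells (human breast carcinoma, stably carrying an MMTV-luciferase reporter responsive to AR and GR) were plated at 3,000 cells/well and preincubated 5 hr at 37C, then given compound plus R1881 agonist for 16 h. ONE-Glo luminescence was read.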

In assay [8] the test system is thyroid hormone receptor (rat, GH3 cells). Description: qHTS assay to identify small molecule agonists of the thyroid receptor (TR) signaling pathway (AID 743066; calls by dose curve).
Assay [9] in a line: qHTS assay to identify small molecule antagonists of the estrogen receptor alpha (ER-alpha) signaling pathway - cell viability counter screen (AID 743074; calls by dose curve; further: nearly all actives have a fitted effect of over 45% in size).
Assay [10] addresses Estrogen receptor (Homo sapiens) (UniProt P03372). Description: qHTS assay to identify small molecule agonists of the estrogen receptor alpha (ER-alpha) signaling pathway (AID 743075; calls by dose curve).
For assay [11] the target is unchanged. Description: qHTS assay to identify small molecule agonists of the estrogen receptor alpha (ER-alpha) signaling pathway using the BG1 cell line (AID 743079). Further: nearly all actives have a fitted effect of over 20% in size. The note with it: BG1Luc4E2 cells, ERE-luciferase agonist, 22 h; activation: at 70.3 µM (top of the series).
A short description of assay [12]: qHTS assay to identify small molecule antagonists of the estrogen receptor alpha (ER-alpha) signaling pathway using the BG1 cell line (AID 743080; calls by dose curve;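 further: BG1 cells stimulated with 17beta-estradiol alongside compound; nearly all actives have a fitted effect of over 25% in size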). In outline:
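Luciferase inhibition measured with ONE-Glo after 30 min at RT in BG1Luc4E2 cells given test compounds and 17beta-estradiol for 21.5 h at 37 C; CellTiter-Fluor viability read in the same wells beforehand.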

A short description of assay [13]: qHTS assay to identify small molecule antagonists of the estrogen receptor alpha (ER-alpha) signaling pathway using the BG1 cell line - cell viability counter screen (AID 743081).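 Further: compound given together with 17beta-estradiol as the ER stimulus; nearly all actives have a fitted effect of over 45% in size.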
The next assay deals with Aromatase (Homo sapiens) (UniProt P11511). Description: qHTS assay to identify aromatase inhibitors (AID 743083). Further: nearly all actives have a fitted effect of over 55% in size.
Assay [14] in a line: qHTS assay to identify small molecule antagonists of the thyroid receptor (TR) signaling pathway - cell viability counter screen (AID 743064). Further: nearly all actives have a fitted effect of over 50% in size. Further: potency means the concentration at half of the fitted maximal effect. The procedure, abridged:
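CellTiter-Fluor readout, 30 min at 37 °C/5% CO2, following 23.5 h incubation of GH3.TRE-Luc cells with test compound and 1 nM T3 (final).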

Assay [15] has as its target Estrogen receptor (Homo sapiens) (UniProt P03372). Description: qHTS assay to identify small molecule antagonists of the estrogen receptor alpha (ER-alpha) signaling pathway (AID 743069; active means well fitted curve in the direction sought with a large enough effect in the signal ratio in the repeat runs, not every such curve was filed as active; the % refers to the signal ratio; further: potency means the concentration at half of the fitted maximal effect). In outline: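 Screening used a UAS-driven beta-lactamase reporter integrated into HEK293 cells expressing ER-alpha, stimulated with 17beta-estradiol alongside test compounds over 18 hr at 37C; signal came from LiveBLAzer B/G FRET fluorescence.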

Assay [16] concerns the target Androgen receptor (Homo sapiens) (UniProt P10275). Description: qHTS assay to identify small molecule agonists of the androgen receptor (AR) signaling pathway (AID 743036; active means well fitted activation curve with a large enough effect in the signal ratio in the repeat runs, with a control signal flat, not every such curve was filed as active; the % refers to the signal ratio). In outline:
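Following a 4 h settling period, AR-UAS-bla HEK293 cells were dosed with compounds for 16 h at 37C. A 2 h room-temperature incubation with LiveBLAzer B/G FRET substrate preceded the fluorescence measurement.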

Assay [17] is described as follows: qHTS assay to identify small molecule antagonists of the thyroid receptor (TR) signaling pathway (AID 743065). Further: nearly all actives have a fitted effect of over 55% in size. Further: potency means the concentration at half of the fitted maximal effect. In outline: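 GH3.TRE-Luc rat pituitary cells carrying two TR response elements driving luciferase were plated for 4 h, given compound plus 1 nM T3 (final), and incubated 23.5 h at 37 C. ONE-Glo luminescence measured reporter inhibition; CellTiter-Fluor fluorescence tracked cytotoxicity.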

Assay [18] deals with Androgen receptor (Homo sapiens) (UniProt P10275). In words: qHTS assay to identify small molecule antagonists of the androgen receptor (AR) signaling pathway (AID 743035; active means well fitted inhibition curve with a large enough effect in the signal ratio in the repeat runs, not every such curve was filed as active; the % refers to the signal ratio). The procedure, abridged: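 In this cell-based reporter screen, compounds were tested in concentration series against R1881-activated HEK293 cells expressing beta-lactamase under UAS control; after 16 h at 37C, FRET substrate was added and fluorescence read 2 h later.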

For assay [19] the target is unchanged. In words: qHTS assay to identify small molecule agonists of the androgen receptor (AR) signaling pathway using the MDA cell line (AID 743040; further: nearly all actives have a fitted effect of over 20% in size). In outline:
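Agonist activity is measured as luciferase luminescence in human MDA-kb2 cells whose MMTV reporter responds to both AR and GR. Compounds in DMSO incubate 16 h at 37C, 0% CO2, and ONE-Glo is read after 30 min.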
On the % scale 0 is the no-effect control and ±100 the full control effect.

Chain of Estrogen receptor (Homo sapiens) (P03372 whole entry, looked up): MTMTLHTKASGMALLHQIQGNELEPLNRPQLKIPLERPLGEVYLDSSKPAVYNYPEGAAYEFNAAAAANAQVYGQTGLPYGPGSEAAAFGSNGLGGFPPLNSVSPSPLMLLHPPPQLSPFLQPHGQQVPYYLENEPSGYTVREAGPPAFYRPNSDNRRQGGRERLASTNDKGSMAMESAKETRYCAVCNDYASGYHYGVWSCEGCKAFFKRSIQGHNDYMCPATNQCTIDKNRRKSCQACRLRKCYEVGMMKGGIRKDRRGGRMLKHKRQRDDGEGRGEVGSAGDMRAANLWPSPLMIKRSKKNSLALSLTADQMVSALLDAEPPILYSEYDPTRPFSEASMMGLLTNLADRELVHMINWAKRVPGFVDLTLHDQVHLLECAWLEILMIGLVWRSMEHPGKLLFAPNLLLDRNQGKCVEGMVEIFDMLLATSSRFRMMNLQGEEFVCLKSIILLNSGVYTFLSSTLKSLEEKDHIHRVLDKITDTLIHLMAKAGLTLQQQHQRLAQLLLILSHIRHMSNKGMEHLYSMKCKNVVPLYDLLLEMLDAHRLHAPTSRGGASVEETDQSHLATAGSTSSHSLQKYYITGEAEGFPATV
Chain of Androgen receptor (Homo sapiens) (P10275 whole entry, looked up): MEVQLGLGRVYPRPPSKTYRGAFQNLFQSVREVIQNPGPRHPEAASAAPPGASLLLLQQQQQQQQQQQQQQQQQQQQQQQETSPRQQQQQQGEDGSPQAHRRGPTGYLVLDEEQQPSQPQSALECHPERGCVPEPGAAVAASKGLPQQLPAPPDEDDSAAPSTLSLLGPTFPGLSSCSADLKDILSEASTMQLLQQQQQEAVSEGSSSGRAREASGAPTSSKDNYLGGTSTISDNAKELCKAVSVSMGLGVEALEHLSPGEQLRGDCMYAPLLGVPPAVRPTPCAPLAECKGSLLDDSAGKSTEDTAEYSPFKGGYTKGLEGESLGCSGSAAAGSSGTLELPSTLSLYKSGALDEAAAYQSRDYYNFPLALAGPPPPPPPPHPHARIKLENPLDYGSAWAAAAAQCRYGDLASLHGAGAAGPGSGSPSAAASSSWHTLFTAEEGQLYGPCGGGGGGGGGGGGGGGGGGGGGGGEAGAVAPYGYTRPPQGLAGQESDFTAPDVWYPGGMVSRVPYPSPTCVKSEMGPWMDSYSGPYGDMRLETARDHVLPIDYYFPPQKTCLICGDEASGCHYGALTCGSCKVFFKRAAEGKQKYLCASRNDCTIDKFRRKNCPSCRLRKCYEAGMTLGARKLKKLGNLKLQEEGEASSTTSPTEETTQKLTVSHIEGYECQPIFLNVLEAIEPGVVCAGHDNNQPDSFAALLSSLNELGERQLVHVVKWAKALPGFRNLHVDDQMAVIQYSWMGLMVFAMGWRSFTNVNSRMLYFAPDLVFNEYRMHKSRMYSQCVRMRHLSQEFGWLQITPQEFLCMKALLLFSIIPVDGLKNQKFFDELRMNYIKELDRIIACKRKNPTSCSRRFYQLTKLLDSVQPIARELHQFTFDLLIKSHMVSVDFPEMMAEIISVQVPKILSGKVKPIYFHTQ
Chain of Aromatase (Homo sapiens) (P11511 whole entry, looked up): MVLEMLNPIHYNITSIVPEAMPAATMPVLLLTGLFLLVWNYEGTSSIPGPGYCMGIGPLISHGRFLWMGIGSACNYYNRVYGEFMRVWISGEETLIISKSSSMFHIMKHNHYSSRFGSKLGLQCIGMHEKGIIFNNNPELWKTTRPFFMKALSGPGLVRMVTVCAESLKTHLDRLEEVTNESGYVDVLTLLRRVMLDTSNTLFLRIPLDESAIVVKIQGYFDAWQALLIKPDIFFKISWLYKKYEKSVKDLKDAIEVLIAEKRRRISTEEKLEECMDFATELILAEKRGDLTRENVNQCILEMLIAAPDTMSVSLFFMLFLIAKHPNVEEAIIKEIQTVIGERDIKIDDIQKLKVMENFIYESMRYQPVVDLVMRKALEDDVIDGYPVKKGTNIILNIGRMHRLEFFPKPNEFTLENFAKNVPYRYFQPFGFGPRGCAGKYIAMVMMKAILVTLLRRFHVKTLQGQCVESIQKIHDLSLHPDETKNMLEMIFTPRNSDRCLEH

Consider `CC(=O)[C@H]1CC[C@H]2[C@@H]3C=CC4=CC(=O)CC[C@@]4(C)[C@@H]3CC[C@]12C`, for which the Potency result in assay [1], in assay [5], in assay [6], in [7], in [9] and in assay [10] was “inactive” in each case. The Potency result (in assay [11]; in assay [12]; in [13]; in the assay with Aromatase (Homo sapiens)) was “inactive” each time. Also, the Potency in assay [2] is 4.03 µM (active); in assay [3], 3.59 µM (active); in [4] it was 4.52 µM (active). Also, the call in assay [8] was inactive.
Take `O=C(O)c1cccnc1C(=O)O`: the Potency entry in [1], in assay [2], in assay [3], in [4], in assay [5] and in assay [6] was “inactive” each time. Moreover, the Potency result in assay [14], in [15], in assay [9], in assay [10], in [11] and in assay [12] was “inactive” throughout. Besides, the Potency entry (in [13]; in the assay with Aromatase (Homo sapiens)) was “inactive” in each case. In addition, in [8], the molecule was classed as inactive.
On to `COc1cc2ncnc(Nc3ccc(F)c(Cl)c3)c2cc1OCCCN1CCOCC1`, for which the Potency result in [1], in assay [5], in [16], in [6], in assay [9] and in [10] was “inactive” in each case. In the assay with Aromatase (Homo sapiens), the Potency result is “inactive”. For the same molecule, the Potency in [2] is 26.6 µM (active); in [3] it was 26.6 µM (active); in assay [4], 21.1 µM (active); in assay [14] it was 10.6 µM (active); in assay [17] it was 10.6 µM (active); in assay [15], 16.9 µM [inhibitor] (active).
`CCOc1cc(N)c(Cl)cc1C(=O)NCC1CN(Cc2ccc(F)cc2)CCO1` (configuration not stated): the Potency result in assay [1], in assay [5], in assay [6], in [14], in assay [15] and in assay [9] was “inactive” each time. In addition, the Potency entry (in assay [10]; in assay [11]; in assay [12]; in assay [13]; with Aromatase (Homo sapiens)) was “inactive” throughout. In addition, the values for the Potency in assay [2], in assay [3] and in [4] were 18.8 µM (active), 11.9 µM (active) and 21.1 µM (active), respectively. Besides, the call in assay [8] was inactive.
For the molecule `CC(C)CCCC(=O)O`, the Potency entry in assay [1], in assay [2], in assay [3], in [4], in [5] and in [18] was “inactive” in each case. Moreover, the Potency entry in assay [16], in [19], in assay [6], in [7], in assay [17] and in [15] was “inactive” each time. For the same molecule, the Potency result (in [9]; in assay [10]; in assay [11]; in assay [12]; in assay [13]; in the assay with Aromatase (Homo sapiens)) was “inactive” in each case. The call in assay [8] was inactive.
Consider `C=CCCCCCCCCCCCCCCCC`, for which the viability change, negative = cytotoxic was -0.145% [at 7.04 µM] in [1] and -4.7% [at 8.47 µM] in assay [6]. Moreover, the activity change, negative = cytotoxicity in assay [2] is -12.1% [at 8.52 µM]; in [4], -0.283% [at 8.55 µM]; in assay [5], 0.86% [at 7.04 µM]; in assay [13], 4.81% [at 8.47 µM]. Moreover, the results for the activity, negative = cytotoxicity in assay [3] and in assay [9] were 2.07% [at 8.53 µM] and -5.03% [at 6.72 µM], respectively. For the same molecule, the activity change, negative = cytotoxic in assay [14] was -9.44% [at 8.44 µM]. Also, the figures for the activity, negative = inhibition (in assay [17]; in assay [15]; with Aromatase (Homo sapiens)) were -26.3% [at 8.44 µM], 10.1% [at 6.71 µM] and 12.3% [at 8.47 µM], respectively. Further, the values for the activation in assay [8], in assay [10] and in [11] were -0.275% [at 8.08 µM], -3.79% [at 6.71 µM] and 4.88% [at 8.47 µM], respectively. Besides, the activity change, negative = inhibition in [12] was 2.27% [at 8.47 µM].
Regarding `C=CC(=C)CCCC(C)(C)OC(C)=O`, the Potency entry in assay [1], in assay [2], in [3], in assay [4], in [5] and in assay [18] was “inactive” in each case. The Potency entry in assay [16], in assay [19], in [7], in [14], in assay [17] and in assay [9] was “inactive” each time. The Potency entry (in [13]; with Aromatase (Homo sapiens)) was “inactive” in each case. The molecule was called inactive in assay [8].
